Records with an inconclusive call do not appear. Calls of active or inactive are those of the source. Unless noted, calls follow the shape of the dose curve; as a rule, active = well fitted curve in the direction sought with a large enough effect; inconclusive = small, poorly fitted or top-dose-only effect, or another doubt; inactive = no such curve, though single readings can be large; an effect the other way counts as inactive or inconclusive.
Key:
[1] = qHTS for Inhibitors of Plasmodium falciparum (DD2) proliferation (AID 504314);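 also: parasite DNA measured by SYBR Green fluorescence after red cell lysis; plate controls were DMSO vehicle for no effect and artemisinin wells for full effect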
In short: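 Normalization used 0.29 uM artemisinin as full inhibition and DMSO as baseline. Parasitized erythrocytes were exposed to compounds for 72 h (37C, 5% CO2), then lysed with saponin/Triton buffer containing SYBR Green I.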

[2] = qHTS for Inhibitors of Plasmodium falciparum (GB4) proliferation (AID 504315);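 also: 0% = DMSO vehicle and -100% = 0.29 µM artemisinin control; nearly all actives have a fitted effect of over 50% in size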
In short: (§1)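 Parasite growth measured as SYBR Green DNA fluorescence (ex 485, em 535 nm) after overnight lysis following 72 h culture at 37 °C, 0.3% parasitemia, 2.5% hematocrit. Values normalized against DMSO and 0.29 uM artemisinin controls, with plate-stack correction.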

[3] = qHTS for Inhibitors of Plasmodium falciparum (7G8) proliferation (AID 504316);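 also: series mostly up to about 6.7 µM; 0% = DMSO vehicle and -100% = 0.29 µM artemisinin full kill; nearly all actives have a fitted effect of over 65% in size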
In short: as §1

[4] = qHTS for Inhibitors of Plasmodium falciparum (HB3) proliferation (AID 504318);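 also: 0% = DMSO vehicle and -100% = artemisinin control; nearly all actives have a fitted effect of over 60% in size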
In short: as §1

[5] = qHTS for Inhibitors of Plasmodium falciparum (CP250) proliferation (AID 504320);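 also: plate controls were DMSO vehicle for no effect and 0.29 µM artemisinin control for full effect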
In short: as §1

[6] = target: Atrial natriuretic peptide receptor 1 (Homo sapiens) (UniProt P16066); experiment: Natriuretic polypeptide receptor (hNpr1) antagonism - Pilot CMLD screen (AID 1347052; calls by dose curve;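 also: HEK293 cells with hNpr1 stimulated by hNppA peptide at 0.1 nM; cGMP level read as GloSensor luciferase luminescence after agonist stimulation; series mostly up to about 9.2 µM; % is scaled to controls: 0 for no effect and ±100 for the full control effect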)
Atrial natriuretic peptide receptor 1 (Homo sapiens), sequence (P16066 whole entry, looked up): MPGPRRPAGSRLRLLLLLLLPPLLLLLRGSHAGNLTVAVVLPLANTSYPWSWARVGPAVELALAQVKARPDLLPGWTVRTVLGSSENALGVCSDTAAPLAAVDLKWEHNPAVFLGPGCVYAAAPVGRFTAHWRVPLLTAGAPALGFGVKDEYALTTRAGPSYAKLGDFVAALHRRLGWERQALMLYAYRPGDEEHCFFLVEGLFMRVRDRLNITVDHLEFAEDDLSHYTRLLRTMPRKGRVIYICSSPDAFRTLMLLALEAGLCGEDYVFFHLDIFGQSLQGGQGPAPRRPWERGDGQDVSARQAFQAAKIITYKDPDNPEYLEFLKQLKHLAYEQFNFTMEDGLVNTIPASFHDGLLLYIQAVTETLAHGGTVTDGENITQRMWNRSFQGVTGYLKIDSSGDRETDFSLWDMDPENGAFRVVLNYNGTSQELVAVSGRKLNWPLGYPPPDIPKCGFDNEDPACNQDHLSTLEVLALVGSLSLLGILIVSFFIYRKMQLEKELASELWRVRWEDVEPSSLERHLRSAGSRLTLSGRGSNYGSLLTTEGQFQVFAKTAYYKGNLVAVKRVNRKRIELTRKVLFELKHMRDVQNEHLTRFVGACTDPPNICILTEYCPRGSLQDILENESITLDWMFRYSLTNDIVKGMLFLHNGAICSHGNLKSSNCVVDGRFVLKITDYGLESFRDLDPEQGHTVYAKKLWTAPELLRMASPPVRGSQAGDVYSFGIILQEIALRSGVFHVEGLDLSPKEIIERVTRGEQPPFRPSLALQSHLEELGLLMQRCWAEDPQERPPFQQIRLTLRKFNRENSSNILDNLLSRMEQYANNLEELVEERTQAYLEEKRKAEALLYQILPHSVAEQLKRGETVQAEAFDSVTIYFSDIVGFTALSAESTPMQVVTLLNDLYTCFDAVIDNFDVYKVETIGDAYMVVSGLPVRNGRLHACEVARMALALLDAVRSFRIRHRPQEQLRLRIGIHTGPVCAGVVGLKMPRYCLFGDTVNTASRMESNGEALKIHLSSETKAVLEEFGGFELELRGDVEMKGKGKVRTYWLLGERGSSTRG

CCN(CC)CCCN=C1NC(c2ccccc2)C(C(=O)OC)=C(C)N1CC (centres undefined)
inactive: Potency [1] | Potency [2] | Potency [3] | Potency [4] | Potency [5] | Potency [6]

CCCCCCCc1cc2ccccc2c2c(C(C)=O)c(-c3ccccc3)c(C(=O)OC)n12
inactive: Potency [1] | Potency [2] | Potency [3] | Potency [4] | Potency [5] | Potency [6]

CC(=O)OC[C@H]1O[C@H](C#CC(C)(C)C)C=C[C@H]1OC(C)=O
inactive: Potency [1] | Potency [2] | Potency [3] | Potency [4] | Potency [5] | Potency [6]

C#CCN1C(=O)[C@]2(OCCC=C[C@@H]2C)c2cc(OC)ccc21
inactive: Potency [1] | Potency [2] | Potency [3] | Potency [4] | Potency [5] | Potency [6]

C=CCOC(=O)C(C(C)=O)[C@@H](NC(=O)OC)c1cccc(C)c1 (some centres undefined)
inactive: Potency [1] | Potency [2] | Potency [3] | Potency [4] | Potency [5] | Potency [6]

C=CC1=C2C=C(C3CC3)N(Cc3ccccc3)C=C2C(=O)C(C)(OC(=O)c2ccco2)C1=O (centres undefined)
inactive: Potency [1] | Potency [2] | Potency [3] | Potency [4] | Potency [5] | Potency [6]

C[C@@H]1C[C@](C)(C(=O)c2ccc3c(c2)OCO3)C=C1c1ccc2c(c1)OCO2
inactive: Potency [1] | Potency [2] | Potency [3] | Potency [4] | Potency [5] | Potency [6]

C=CCO[C@@H]1C=C[C@@H](c2ccccc2)O[C@@H]1COC
inactive: Potency [1] | Potency [2] | Potency [3] | Potency [4] | Potency [5] | Potency [6]

COc1ccc2c(c1)O[C@@H](c1cccc(C(F)(F)F)c1)[C@H](O)C2=O
inactive: Potency [1] | Potency [2] | Potency [3] | Potency [4] | Potency [5] | Potency [6]

CCCNC(=O)OC[C@H]1O[C@H](CCON=CC[C@@H]2C=C[C@H](OC(C)=O)[C@@H](COC(C)=O)O2)C=C[C@H]1Oc1ccc(OC)cc1
inactive: Potency [1] | Potency [2] | Potency [3] | Potency [4] | Potency [5] | Potency [6]

C=C(C#CCCO)CCN1C=C(C(=O)OCC)C(c2ccccc2)NC1=O (centres undefined)
inactive: Potency [1] | Potency [2] | Potency [3] | Potency [4] | Potency [5] | Potency [6]

COC[C@H]1O[C@@H]2O[C@@H]1[C@@H](C=Cc1ccccc1)C[C@H]2C
inactive: Potency [1] | Potency [2] | Potency [3] | Potency [4] | Potency [5] | Potency [6]

CC1(OC(=O)CCc2ccccc2)C(=O)C=C2C=C(c3ccc(C#N)cc3)N(C(CO)CO)C=C2C1=O (centres undefined)
inactive: activity, negative = inhibition [1] -1.45% [at 1.12 µM] | Potency [2] | Potency [3] | Potency [4] | Potency [5] | Potency [6]

CC[C@H](C)[C@@H](NC(=O)O[C@H]1C(=O)c2cc(OC)ccc2O[C@@H]1c1ccc(OC)c(Br)c1)C(=O)OC
inactive: Potency [1] | Potency [2] | Potency [3] | Potency [4] | Potency [5] | Potency [6]

Source: PubChem BioAssay (NCATS)
